zVAD death inh: L929 zVAD cell death inhibition; actives 0.38% (n = 220,000); L929 zVAD necroptosis rescue, ATP luminescence, 24 h; with zVAD 60 µM; viability rescue, % at 10 µM;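 active = activation, scaled between plate controls, above about 75%, limit read from the data; inactive = activation under that limit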
Hsp70 activator: Hsp70 transcriptional activation, primary screen; HeLa Hsp70 promoter luciferase reporter, luminescence; scaled: vehicle 0, proteasome-inhibitor control 100%; activation, % at 10 µM; actives 0.04% (n = 200,000); AID 1203;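 active = activation above the mean across all tested compounds plus 3 SD, cutoff set per campaign, cut at about 5.5% in these data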
HSF-1 act: increases HSF-1 driven luciferase reporter signal | NIH3T3-HGL HSF-1 luciferase reporter, MG132, 8 h; 100% = twice DMSO control signal | activation, % at 9 µM | actives 1.7% (n = 300,000) | AID 504408;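 active = mean replicate activation of at least 50% with a set share of replicates each reaching 50%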
TNF death inh: inhibitors of TNF-alpha induced necroptosis in Jurkat FADD-/- cells; Jurkat FADD-/- TNF necroptosis rescue, ATP luminescence, 24 h; 0 = TNF only, 100 = no-TNF cells; activation (protection from cell death), % at 10 µM; actives 0.068% (n = 220,000);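 active = activation, meaning protection from cell death, of at least 50% relative to plate controls; inactive = activation below 50%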;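 also: necroptosis triggered by 40 ng/mL TNF-alpha added together with compound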
Numbers stand for hits; – = inactive; · = no result shown. In the library only some 1.9% were active in any assay of this set; here they are far more common.

SMILES	zVAD death inh	Hsp70 activator	HSF-1 act	TNF death inh
C=CCc1cc(OC)ccc1OCCN1CC(C)OC(C)C1 (centres undefined)	·	·	–	·
COc1cccc(OCc2cc(C(=O)N(Cc3nccn3C)C(C)C)no2)c1	·	·	–	·
Cc1nc2oc3ccccc3c(=O)c2c(=O)n1Cc1ccccc1	–	–	–	60
Cc1ccc(NC(=O)COC(=O)c2ccc([N+](=O)[O-])o2)cc1S(=O)(=O)N1CCCCCC1	–	–	–	–
Cc1cc(C(=O)N/N=C/c2cccs2)no1	–	–	–	–
CCOC(=O)C1(CC2CC2)CCN(C(=O)c2cccnc2C)CC1	–	–	–	–
Cc1ccc(Nc2cc(C)nc(-c3ccccc3)n2)cc1	·	·	52	·
CCOC(=O)CSc1nc2cccnc2n1C	–	–	–	–
CC(=O)N/C(=N/c1nc(C)cc(C)n1)Nc1cccc(C)c1C	·	·	–	·
Cc1nc(N/C(N)=N/S(=O)(=O)c2ccc([N+](=O)[O-])cc2)nc2ccccc12	–	–	–	–
COc1ccc(C2C(C(C)=O)=C(O)C(=O)N2c2ccc(C)cc2)cc1 (centres undefined)	·	·	61	·
CSCc1ccc(C(=O)Nc2ccc(C(N)=O)cc2)cc1	–	–	54.7	–
Cc1c(NC(=O)c2ccc(C(C)(C)C)cc2)cccc1[N+](=O)[O-]	–	–	72.0	–
COc1ccc2c(c1)CCc1c(C(=O)Nc3cc(C)n(Cc4ccc(Cl)cc4)n3)noc1-2	–	–	–	–
Cc1ccc(-c2[nH]ncc2C(=O)c2ccc(Br)cc2)c(O)c1	·	·	71	·
COc1ccccc1N1CCN(/N=C/C=C\c2ccco2)CC1	–	–	80	–
Cc1cc(C)n2nc(C(=O)N/N=C/c3c4ccccc4cc4ccccc34)nc2n1	–	–	188.4	–
Nc1c(-c2ccc(Cl)cc2)nnn1-c1ccccc1	–	–	58.0	–
CCOC(=O)C(C(=O)OCC)C(Nc1cccc(Br)c1)c1ccccc1 (centres undefined)	–	–	203	–
Cc1ccc(NC(=O)COC(=O)c2ccc3c(c2)OCO3)cc1S(=O)(=O)N1CCCCC1	–	–	55.7	–
CC1CC(C)CN(C(=O)c2ccc3c(c2)N(Cc2ccccc2)CCS3)C1 (centres undefined)	–	–	64.0	–
COc1ccccc1CNC(=O)C1CCCN(c2cnccn2)C1 (centres undefined)	·	·	–	·
CCCCNC1C(CC)C(CCC)C(C#N)(C#N)C1(C#N)C#N (centres undefined)	–	–	118.3	–
CC(=O)Nc1ccc(NC(=O)c2ccccc2Sc2ccc([N+](=O)[O-])cc2Cl)cc1	–	–	76	–
COc1ccc(C2C(CC(=O)O)=C(Nc3ccccc3)C(=O)N2c2ccccc2)cc1 (centres undefined)	–	–	64	–
SMILES	zVAD death inh	Hsp70 activator	HSF-1 act	TNF death inh
CC12CC3CC(C)(C1)CC(C(=O)NCc1cccnc1)(C3)C2	·	·	–	·
CCOC(=O)c1cc2c(=O)n3ccccc3nc2n(Cc2ccco2)c1=NC(=O)c1ccccc1OC	–	–	100.3	–
N=c1c(C(=O)NCCc2ccccc2)cc2c(=O)n3ccccc3nc2n1Cc1ccco1	·	·	74.7	·
COc1ccc(-c2nc3ccc([N+](=O)[O-])cc3[nH]2)cc1	–	–	53.8	–
Cc1ccc(C)c(/C=N/Nc2ccccn2)c1	–	–	–	–
CNC(=S)N(Cc1ccco1)Cc1cc2cc(OC)c(OC)cc2[nH]c1=O	–	–	56.7	–
O=C(Nc1ccc(N2CCN(C(=O)c3ccco3)CC2)cc1)c1ccc([N+](=O)[O-])cc1Cl	·	·	–	·
CC(=O)c1cccc(NC(=O)NNC(=O)c2ccc3ccccc3c2)c1	·	·	–	·
c1ccc(N2CCN(c3nc4ccccc4[nH]3)CC2)nc1	–	–	63	–
O=C(N/N=C/C=C\c1ccccc1)c1cnccn1	–	–	–	–
O=C(/C=C/c1ccco1)NC(=S)Nc1nc(-c2ccc(Cl)cc2)cs1	–	–	63	–
CCC1SC(CC)C(=O)N(CC(=O)Nc2ccc3c(c2)OCO3)C1=O (centres undefined)	–	–	53	–
O=C(Nc1cccc(NC(=O)c2ccc([N+](=O)[O-])o2)c1)c1ccco1	·	·	92.6	·
Cc1cccc(N2C(=N)SCC2=O)c1C	–	–	76.6	–
CCOc1cc(/C=C2\CCC/C(=C\c3cc(Cl)c(O)c(OCC)c3)C2=O)cc(Cl)c1O	–	–	316	–
COc1ccccc1NC(=O)CN1CCN(CC(=O)Nc2ccc(F)cc2F)CC1	·	·	69	·
COc1ccc(/C=C/c2nnc(NC(C)=O)s2)cc1	–	·	57	–
CCn1nc(C(=O)OCC(=O)Nc2nc(-c3ccc(OC)cc3)cs2)c2ccccc2c1=O	–	–	77	–
Cc1ccc(C(=O)OCC(=O)N2C(C)CCCC2C)cc1S(=O)(=O)N1CCOCC1 (centres undefined)	·	·	–	·
